In the library only some 14% were active in any assay of this set; here they are far more common.
HCV inh = qHTS Assay for Inhibitors of Hepatitis C Virus (HCV) | Huh7.5.1 HCVcc-Cre infection, luciferase reporter, 44 h | Potency, µM (titrated, usually from 41.8 µM), for the others: top-dose activity change, negative = inhibition, most hits filed as inhibitors | 340,000 compounds, 3.4% hits | AID 651820, 2012; also: potency is read from the fitted curve at half-maximal effect
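Reporter virus HCVcc-Cre (~0.5 moi) infects cells exposed to compound; seeding density 1,000 cells/well with 4 h settling beforehand. Luminescence, 15 sec read, taken 44 h post-infection following a 15 min RT substrate incubation.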
Pf growth 96h = Primary qHTS for delayed death inhibitors of the malarial parasite plastid, 96 hour incubation; 320,000 compounds, 6.9% hits; P. falciparum luciferase reporter growth, 96 h; Potency, µM (highest dose often 28.7 µM), for the others: at the highest dose activity change, negative = inhibition, actives largely listed as inhibitors; also: potency is read from the fitted curve at half-maximal effect
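Compounds incubated with erythrocytes infected by luciferase-expressing P. falciparum (2% hematocrit, 0.05% parasitemia final) for 96 hours, 37 C in 5% CO2. Growth inhibition scored as decreased luciferase luminescence.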
HCMV inh = qHTS Assay for inhibitors of the human cytomegalovirus (HCMV) | HFF cells, HCMV-luciferase reporter, 72 h; active compounds read low | activity change, negative = inhibition, % at 57.5 µM | 410,000 compounds, 4.5% hits | AID 1259415, 2018; in the data active = activity change below about -60%; inconclusive = no clear call, values can overlap the other calls; inactive = above about -39%
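Inhibition of viral replication was scored as loss of reporter luminescence in HFFs infected with HCMV-luciferase (MOI 1 PFU/cell) for 72 h; compounds tested at 2 doses, normalized to buffer and Salinomycin controls.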
Pf growth 48h = Primary qHTS for delayed death inhibitors of the malarial parasite plastid, 48 hour incubation | AID 504832, 2011 | P. falciparum luciferase growth in erythrocytes, 48 h | 310,000 compounds, 5.9% hits | Potency, µM (top dose mostly 28.7 µM), inactives show at the top dose activity change, negative = inhibition, hits mostly inhibitors; also: potency is read from the fitted curve at half-maximal effect
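Luminescence readout; reporter = integrated firefly luciferase in P. falciparum. RBC culture at 2% hematocrit, 0.1% parasitemia final, 37 C/5% CO2; decreased signal taken as growth inhibition.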
Marburg entry inh = qHTS for inhibitors of binding or entry into cells for Marburg Virus. Marburg virus pseudotyped entry inhibition, cell reporter. Potency, µM (doses to about 37.8 µM), without a hit: top-dose activity change, negative = inhibition, usual class: inhibitors. 300,000 compounds, 1.8% hits; calls by dose curve; tested in HEK293 cells; also: potency is read from the fitted curve at half-maximal effect
LASV entry inh = qHTS for Inhibitors of binding or entry into cells for Lassa Virus. Lassa virus pseudotype entry inhibition, cell reporter. 300,000 compounds, 1.2% hits. Potency, µM (series often up to 37.9 µM), inactives show top-dose activity change, negative = inhibition, most hits filed as inhibitors. AID 540256, 2011; calls by dose curve; tested in HEK293 cells; also: potency is read from the fitted curve at half-maximal effect; nearly all actives have a fitted effect of over 50% in size
The depositor's hits bear a star; ? = inconclusive; · = no result given; + = active, no number; [ ] = another dose, or the depositor's remark. Unless noted, calls follow the shape of the dose curve; as a rule, active = well fitted inhibition curve with a large enough effect; inconclusive = small, poorly fitted or top-dose-only effect, or another doubt; inactive = no such curve, though single readings can be large or run the other way. % is scaled to controls: 0 for no effect and ±100 for the full control effect.

SMILES | HCV inh | Pf growth 96h | HCMV inh | Pf growth 48h | Marburg entry inh | LASV entry inh
COC1C=CC=C(C)C(=O)NC2=CC(=O)C(N)=C(CC(C)CC(OC)C(O)C(C)C=C(C)C1OC(N)=O)C2=O (stereo not drawn) | ? | · | -98* | · | 0.2µM* | 0.45µM*
CCc1ccc2c(c1)NC(=O)C2(C)Cc1ccccc1OC (stereo not drawn) | · | · | -71* | · | · | ·
O=C(NC(CC1=CCCCC1)c1ccccc1)C(F)(F)F (stereo not drawn) | · | · | · | · | 59%[14.2 µM] | ?
CSc1ccccc1C(=O)OCC(=O)NC1CCCCCCC1 | · | · | -5 | · | · | ·
CCn1cc(C(=O)N2CCCc3ccccc32)c2cc(OC)c(OC)cc2c1=O | 11% | · | -17 | 15µM* | ? | -18%
CCN(C(=O)CN1C(=O)/C(=C/c2ccccc2F)SC1=S)C1CCS(=O)(=O)C1 (stereo not drawn) | -1% | ? | ? | -6% | · | ·
COc1ccc(OC)c(NC(=O)N(C)CCc2c(C)nn(C)c2C)c1 | · | · | 1 | · | · | -6%[46.1 µM]
Cc1cccc(Nc2nc(C)nc3c2oc2ccccc23)c1 | 13µM* | ? | 69 | ? | · | ·
COc1ccccc1CN1C[C@@H]2C[C@@H](c3ccc4nsnc4c3)N3CCC[C@@]23C1=O | ? | 18% | -19 | ? | -1%[46.1 µM] | 0%[46.1 µM]
O=C(COC(=O)CN1C(=O)c2ccccc2C1=O)Nc1ccccc1C(F)(F)F | · | · | -14 | · | · | ·
CC(C)Oc1ccccc1C1CC(=O)Nc2cc3c(cc21)OCO3 (stereo not drawn) | 11µM* | · | -101* | ? | 6.5µM* | ?
NNc1nnc2c3cc(F)ccc3n(Cc3ccccc3)c2n1 | ? | 3.3µM* | -95* | 1.5µM* | ? | ?
CCOCCc1nnc(NC(=O)CS(=O)(=O)c2ccc(C)cc2)s1 | 14% | 0.23µM* | 21 | 0% | 6%[46.1 µM] | 11%[46.1 µM]
O=C(Cn1cc(C(F)(F)F)ccc1=O)N1CCc2ccccc21 | -1% | · | -4 | · | · | ·
CSCCC(NC(=O)COc1ccccc1)C(=O)N(C)Cc1c(F)cccc1Cl (stereo not drawn) | · | · | -35 | · | · | ·
COc1ccccc1N(C(=O)c1ccncc1)c1nc(-c2ccc([N+](=O)[O-])cc2)cs1 | ? | ? | -4 | 9.3µM* | ? | ?
O=C(N/N=C/c1ccc([N+](=O)[O-])o1)c1cc(-c2cccc(Br)c2)nc2ccccc12 | 10µM* | 0.83µM* | -70* | ? | ? | ?
Cc1ccc[n+](CC(=O)c2ccc(Br)cc2)c1 | 9% | -24% | 48 | 1% | · | ·
COc1ccccc1CNC(=O)CSCc1cnn(-c2ccccc2)c1-n1cccc1 | ? | -62% | 38 | · | -17% | ?
Cc1cc(NC(=O)CS(=O)CC(=O)Nc2c(C)cccc2C)ccc1-n1cnnn1 (stereo not drawn) | 4% | -12% | 14 | 5% | ? | 4%[46.1 µM]
COc1ccc(NC(=O)CSc2ccc3ccccc3c2)cc1S(=O)(=O)N1CCCCC1 | 5µM* | -5% | -82* | 3% | ? | ?
CCCCCCCOC(=O)C1=C(C)Nc2ncnn2C1c1cccs1 (stereo not drawn) | ? | 39% | -17 | 10µM* | ? | 13µM*
CN(C)CCCN(C(=O)c1ccc(C(=O)c2ccccc2)cc1)c1nc2cc3c(cc2s1)OCO3 | 14µM* | -20% | ? | 12µM* | 16µM* | 11µM*
O=C(NC1CCS(=O)(=O)C1)c1ccc(Br)o1 (stereo not drawn) | 11% | 37% | 1 | 41% | -2%[46.1 µM] | 3%
c1ccc(-c2oc3ncnc(NCCCN4CCOCC4)c3c2-c2ccccc2)cc1 | 5.6µM* | ? | -20 | ? | ? | -1%
SMILES | HCV inh | Pf growth 96h | HCMV inh | Pf growth 48h | Marburg entry inh | LASV entry inh
COc1cc(NC(=O)COc2cccc3c2OC(C)(C)C3)cc(OC)c1OC | ? | ? | -39 | ? | · | ·
COC(CNc1ncnc2sc(-c3ccccc3)cc12)OC | ? | 38% | -32 | 32% | · | ·
COCCN(CC(=O)NCC1CCCO1)C(=O)CCC(=O)Nc1cc(C)on1 (stereo not drawn) | 4% | 1.7µM* | 7 | 19% | 8% | 1%
CC(C)C(=O)Nc1cccc(-c2cn3ccccc3n2)c1 | 12% | 20% | -14 | 34% | 26% | 1%
CCOC(=O)[C@]12CCCC=C1N(Cc1cccc3ccccc13)C(=O)[C@H](CC(=O)NCCCN1CCCC1=O)C2 | · | · | -8 | · | · | ·
COc1cccc(-c2cc(C(=O)Nc3ccncc3)c3ccccc3n2)c1 | ? | ? | 3 | 0.74µM* | ? | -13%
CC1CCCCC12NC(=O)N(CC(=O)OCc1ccc(Br)cc1)C2=O (stereo not drawn) | 1% | 5% | + | ? | · | ·
COc1cc(NC(=O)c2ccc(-c3cccc(F)c3)o2)ccc1NC(=O)c1ccccc1Cl | 7.1µM* | · | 11 | · | · | ·
CN(/C=C/c1c([N+](=O)[O-])c(=O)n(C)c(=O)n1C)c1ccccc1 | 13% | 8% | -28 | -8% | -16%[46.1 µM] | -2%
CCCCCCN(C(=O)CCCCCN1C(=O)NC(c2ccc(-c3ccccc3)cc2)C(C(=O)OCc2ccccc2)=C1C)C(C(=O)NCCCC)c1ccccc1 (stereo not drawn) | · | 1.9µM* | 18 | 2.6µM* | · | ·
COc1cccc(/C=N/Nc2ncccc2[N+](=O)[O-])c1OC | -10% | 161% | 66 | -19% | 1.6µM* | ?
CC(=O)N1CC(C)Sc2ccc(S(=O)(=O)NC(C)c3ccccc3)cc21 (stereo not drawn) | ? | 13µM* | -72* | -3% | · | ·
Cc1ccc(C)c(NC(=S)NCc2ccccc2)c1 | -19% | -27% | 6 | ? | 1%[46.1 µM] | ?
CCOc1ccc(S(=O)(=O)N(C(C)=O)c2ccc3oc(C)c(C(=O)OC)c3c2)cc1 | · | · | -62* | · | ? | ?

Screening results from PubChem BioAssay.
